Experimental data reported in PubChem BioAssay (NCATS).
Records with an inconclusive call do not appear. The source holds several records for some structures; these can differ, active in one and inactive in another. Unmarked numbers belong to inactive results. Calls of active or inactive are those of the source. The call rests on the fitted dose curve; in most records, active means well fitted inhibition curve with a large enough effect; inconclusive means small, poorly fitted or top-dose-only effect; inactive means flat fitted curve, though single readings scatter.

Columns and labels:
Experiment in all cases: Cytotoxic Profiling of Annotated Libraries Using Quantitative High-Throughput Screening (AID 1296008); further: nearly all actives have a fitted effect of over 60% in size
Settings in all cases: Five cell lines viability, CellTiter-Glo ATP luminescence, 48-72 h; max response: hits give low values
[1] = system: HaCat
How it was run: (§1)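 Cytotoxicity was measured as CellTiter-Glo ATP luminescence, read after 10 min at room temperature. Compound treatment of the cells lasted 48 or 72 hr at 37 degrees Celsius in a qHTS format.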

[2] = system: KB-3-1
How it was run: as §1

[3] = system: NIH3T3
How it was run: as §1
On the % scale 0 is the no-effect control and ±100 the full control effect; potency means the concentration at half of the fitted maximal effect.

SMILES: O=C(CC(c1ccccc1)c1ccccc1)N1CCN(C(c2ccccc2)c2ccccc2)CC1
- max response [1]: -29%
- Potency [2]: 18.4 µM (active)

SMILES: CNC(=O)c1cc(Oc2ccc3nc(N[C@@H]4CCCC[C@H]4O)sc3c2)ccn1
- outcome [1]: inactive
- max response [2]: -18.3%

SMILES: CCOc1cc(C(=O)N2CCC(N3CCN(C)CC3)CC2)ccc1Nc1ncc2c(n1)N(C1CCCC1)c1ccccc1C(=O)N2C
- max response [1]: -1.5%
- Potency [2]: 23.1 µM (active)

SMILES: CC(C)(C)Nc1nc2cc(Cl)c(Cl)cc2nc1S(C)(=O)=O
- Potency [1]: 5.8 µM (active)
- Potency [2]: 13 µM (active)

SMILES: C[C@@H]1C[C@@H]2O[C@H]2/C=C\C=C\C(=O)Cc2c(Cl)c(O)cc(O)c2C(=O)O1
- Potency [1]: 3.6 µM (active)
- Potency [2]: 2.27 µM (active)

SMILES: CO[C@H]1/C=C\O[C@@]2(C)Oc3c(C)c(O)c4c(O)c(c5c(nc6cc(C)ccn65)c4c3C2=O)NC(=O)/C(C)=C\C=C/[C@H](C)[C@H](O)[C@@H](C)[C@@H](O)[C@@H](C)[C@H](OC(C)=O)[C@@H]1C
- max response [1]: -2.81%
- max response [2]: 9.37%

SMILES: COC(=O)CCSCc1ccc(-c2onc(C)c2NC(=O)OC(C)c2ccccc2Cl)cc1 (stereo not given)
- max response [1]: -24.6%
- outcome [2]: inactive

SMILES: COc1cc(C)c(C(=O)Oc2cc(C)c(C(=O)Oc3cc(C)c(C(=O)NC(C)C(=O)O)c(O)c3)c(O[C@@H]3O[C@H](CO)[C@@H](O)[C@H](O)[C@H]3OC(C)=O)c2)c(OC)c1 (stereo not given in full)
- max response [1]: -13.9%
- max response [2]: -6.88%

SMILES: Cc1cc2c(F)c(Oc3ncnn4cc(OCC(C)O)c(C)c34)ccc2[nH]1 (stereo not given)
- max response [1]: -0.656%
- max response [2]: -12.6%

SMILES: CC(C)CCC(=O)CC1c2ccccc2C(=O)N1c1ccc2ccc(Cl)nc2n1 (stereo not given)
- max response [1]: 3.26%
- max response [2]: 2.42%

SMILES: FC(F)(F)c1cc(-c2ncn(/C=C\c3nnco3)n2)cc(C(F)(F)F)c1
- max response [1]: -20%
- max response [2]: -19.3%

SMILES: CN(CCc1ccc(Nc2ncc(-c3cccnc3)s2)cc1)Cc1ccccc1
- max response [1]: -1.85%
- max response [2]: -12.1%

SMILES: CC(=O)c1cc(C(=O)N[C@@H](C)Cn2ccc(-c3ccc(C#N)c(Cl)c3)n2)[nH]n1
- max response [1]: -24.9%
- max response [2]: -26.1%

SMILES: NC(=O)[C@H]1CCS[C@@H]2C[C@]3(CCCN3C(=O)Cc3ccc(NC(=O)COc4ccc(Cl)cc4Cl)cc3)C(=O)N12
- Potency [1]: 18.6 µM (active)
- max response [1]: -24.7%
- Potency [3]: 11.7 µM (active)

SMILES: COc1ccc2nc(S(=O)(=O)Cc3ncc(C)c(OC)c3C)[nH]c2c1
- max response [1]: -8.8%
- max response [2]: -6.6%

SMILES: N#CC(c1ccnc(OCc2ccc(CN3CCOCC3)cc2)n1)c1nc2ccccc2s1 (stereo not given)
- max response [1]: 0.847%
- max response [2]: -18.3%

SMILES: C=C(C)C(=O)O[C@H]1CC2=CC(C/C(C)=C\[C@H]3OC(=O)C(=C)[C@H]13)OC2=O (stereo not given in full)
- Potency [1]: 12.8 µM (active)
- max response [2]: -20.7%

SMILES: C=C(C)C(=O)OC1C(OC(C)=O)/C(C=O)=C\CC/C(CO)=C/C2OC(=O)C(=C)C21 (stereo not given)
- max response [1]: -6.21%
- max response [2]: -25.3%

SMILES: O=C(O)c1cc2cccc([N+](=O)[O-])c2[nH]1
- max response [1]: -11.1%
- max response [2]: 5.58%

SMILES: Cc1csc(NC(=O)c2ccc(COc3cccc(Cl)c3)o2)n1
- max response [1]: 2.26%
- max response [2]: -1.89%

SMILES: COc1ncc(Nc2ncc([C@H](C)N3CCN(S(C)(=O)=O)CC3)cc2-c2nc(C)nc(N)n2)cc1F
- Potency [1]: 0.146 µM (active)
- Potency [2]: 6.51 µM (active)

SMILES: Cc1nc(NC(=O)N2CCCC2C(N)=O)sc1-c1csc(C(C)(C)C)n1 (stereo not given)
- Potency [1]: 5.17 µM (active)
- outcome [2]: inactive

SMILES: CC(O)/C=C/C1(O)C2(C)COC1(C)CC(O)C2 (stereo not given)
- max response [1]: -4.33%
- max response [2]: -4.44%

SMILES: CN(C)C/C=C/C(=O)Nc1cc2c(Nc3ccc(F)c(Cl)c3)ncnc2cc1OC1CCOC1 (stereo not given)
- Potency [1]: 0.517 µM (active)
- Potency [2]: 5.17 µM (active)

SMILES: C=C(C)C(=O)O[C@H]1C[C@@](C)(O)C(=O)CC(O)/C(C)=C\[C@H]2OC(=O)C(=C)[C@H]12 (stereo not given in full)
- max response [1]: -1.1%
- outcome [2]: inactive

SMILES: C=C1[C@@H]2CC[C@@H]3[C@@](CCC4C(C(=O)O)(C(=O)O)C[C@@H](O[C@@H]5O[C@H](CO)[C@@H](O)[C@H](O)[C@H]5OC(=O)CC(C)C)C[C@]43C)(C2)[C@H]1O (stereo not given in full)
- max response [1]: 2.26%
- outcome [2]: inactive

SMILES: COCCOc1cnc2ccn([C@H](C)c3nnc4c(F)cc(-c5cnn(C)c5)cn34)c(=O)c2c1
- max response [1]: 4.9%
- max response [2]: 1.49%

SMILES: CC(=O)C12OC(C)(C)OC1CC1C3CCC4=CC(=O)C=CC4(C)C3(F)C(O)CC12C (stereo not given)
- max response [1]: -3.19%
- outcome [2]: inactive

SMILES: COc1ccc(-c2c(-c3cc(C(=O)O)ccn3)ncn2C)cc1
- max response [1]: -1.2%
- max response [2]: 4.75%

SMILES: COc1cc2nc(N3CCCC3)nc(NCCCCCN3CCCC3)c2cc1OC
- Potency [1]: 18.4 µM (active)
- Potency [2]: 16.4 µM (active)

SMILES: Cc1cc(N(C)C)ccc1-c1nc2ccc(-c3nc4ccc(N5CCN(C)CC5)cc4[nH]3)cc2[nH]1
- max response [1]: -16.4%
- Potency [2]: 23.1 µM (active)

SMILES: C=C1C(=O)OC2/C=C(\CO)CC/C=C(\C=O)CC(OC(=O)CC(C)C)C12 (stereo not given)
- max response [1]: -10.5%
- max response [2]: -5.58%

SMILES: O=C1CCC(c2ccccc2)(C2CCN(Cc3ccc(I)cc3)CC2)C(=O)N1 (stereo not given)
- max response [1]: -3.49%
- max response [2]: -7.17%

SMILES: Cc1cc(C(=O)N2Cc3cnn(C)c3Nc3ccccc32)ccc1CNC(=O)N1CCC[C@H]1C(=S)N1CCCN(C)CC1
- max response [1]: -21.4%
- max response [2]: 2.82%

SMILES: CCCC(=O)NCCc1csc(-c2ccc(Cl)cc2)n1
- max response [1]: -70.2%
- max response [2]: -24.2%

SMILES: Nc1ccc(/C=C/C(=O)NCc2cc3cc(-c4ccc(C(=O)N5CCC(F)(F)CC5)cc4)cc(-c4ccc(F)cc4)c3o2)cn1
- Potency [1]: 5.17 µM (active)
- Potency [2]: 0.92 µM (active)

SMILES: O=C1NC(=O)C(c2cn(-c3ccccc3)nc2-c2ccc(F)cc2)N1 (stereo not given)
- Potency [1]: 16.4 µM (active)
- outcome [2]: inactive

SMILES: CC(=O)SCC(=O)c1ccc(NS(=O)(=O)c2ccc(OCCCN(C)C)cc2)nc1
- Potency [1]: 14.6 µM (active)
- Potency [2]: 8.2 µM (active)

SMILES: N#Cc1ccc2[nH]cc(CCCCN3CCN(c4ccc5oc(C(N)=O)cc5c4)CC3)c2c1
- max response [1]: -11.5%
- max response [2]: -15.8%

SMILES: CS(=O)(=O)NCC1CCC(Nc2nc3c(s2)CCSc2ccccc2-3)CC1 (stereo not given)
- outcome [1]: inactive
- max response [2]: -22.2%

SMILES: COC(=O)Cc1cc2c(c([N+](=O)[O-])c1)N(C(=O)CC[C@H](N)C(=O)O)CC2
- max response [1]: -29.1%
- max response [2]: 7.29%

SMILES: COc1cc(O)cc(C)c1C(=O)O[C@@H]1[C@H](O)[C@@H](CO)O[C@H]1n1ccc(=O)[nH]c1=O
- max response [1]: -4.84%
- max response [2]: -16.4%

SMILES: CCOc1cc(C)c(Cl)cc1S(=O)(=O)n1cnc2ccccc21
- max response [1]: -29.2%
- outcome [2]: inactive

SMILES: Cn1nnc(-c2ccc(-c3ccc(N4C[C@H](COP(=O)(O)O)OC4=O)cc3F)cn2)n1
- max response [1]: 0.171%
- max response [2]: -33%

SMILES: CCC1=CC2CN(C1)Cc1c([nH]c3ccccc13)[C@@](C(=O)OC)(c1cc3c(cc1OC)N(C)[C@H]1[C@@](O)(C(=O)OC)[C@H](OC(C)=O)[C@]4(CC)C=CCN5CC[C@]31[C@@H]54)C2 (stereo not given in full)
- outcome [1]: inactive
- Potency [2]: 0.0355 µM (active)

SMILES: CC[C@]1(O)CC2CN(CCc3c([nH]c4ccccc34)[C@@](C(=O)OC)(c3cc4c(cc3OC)N(C=O)[C@H]3[C@@](O)(C(=O)OC)[C@H](OC(C)=O)[C@]5(CC)C=CCN6CC[C@]43[C@@H]65)C2)C1 (stereo not given in full)
- max response [1]: 3.94%
- Potency [2]: 0.0081 µM (active)

SMILES: COc1cc(-c2ncn(/C=C\C(=O)OC(C)C)n2)cc(C(F)(F)F)c1
- Potency [1]: 2.06 µM (active)
- Potency [2]: 1.84 µM (active)

SMILES: CC1(C)C2CC(OC3OC(COC4OCC(O)(CO)C4O)C(O)C(O)C3O)C1(C)CC2O (stereo not given)
- max response [1]: -6.58%
- outcome [2]: inactive

SMILES: COc1ccc(C(=O)C2CCN(CC(=O)N(Cc3nc4c(c(=O)[nH]3)COCC4)CC3CC3)CC2)cc1
- max response [1]: -5.45%
- max response [2]: 9.05%

SMILES: C=C1C(=O)OC2CC(C)=C(C(C)CCCO)C(O)C12 (stereo not given)
- max response [1]: -11.4%
- outcome [2]: inactive

SMILES: CCCCNc1ccc(-c2ccc(CN3CCOCC3)cn2)c(NC2CCC(O)CC2)c1 (stereo not given)
- max response [1]: -2.49%
- max response [2]: -18.8%

SMILES: CN1CCC(Nc2nc(Nc3ccc(Oc4ccccc4)cc3)c3c(=O)[nH]cc(Br)c3n2)CC1
- Potency [1]: 4.11 µM (active)
- Potency [2]: 5.8 µM (active)

SMILES: CC1=C(C(=O)O)/C(=C/CO[C@@H]2O[C@H](COC(=O)/C=C/c3ccc(O)cc3)[C@@H](O)[C@H](O)[C@H]2O)C(O)C1 (stereo not given in full)
- max response [1]: -4.87%
- max response [2]: 2.44%

SMILES: CO[C@H]1/C=C/C=C/C=C/C[C@H](OC(=O)[C@@H](C)NC(=O)C2CCCCC2)[C@H](C)[C@@H](O)/C(C)=C/CCc2cc(O)cc(c2)NC(=O)C1
- Potency [1]: 1.09 µM (active)
- Potency [2]: 0.544 µM (active)

SMILES: COc1ncc(Nc2ncc([C@@H](C)N3CCN(S(C)(=O)=O)CC3)cc2-c2nc(C)nc(N)n2)cc1F
- Potency [1]: 0.058 µM (active)
- Potency [2]: 9.2 µM (active)

SMILES: C=C1C(=O)O[C@H]2C1[C@H](OC(=O)/C(=C/CO)COC(=O)/C(C)=C/CO)CC(=C)[C@@H]1CC(=O)[C@@H](C)[C@@H]12 (stereo not given in full)
- max response [1]: -52.7%
- max response [2]: -3.1%

SMILES: CC[C@]1(O)CC2CN(CCc3c([nH]c4ccccc34)[C@@](C(=O)OC)(c3cc4c(cc3OC)N(C)[C@H]3[C@@](O)(C(=O)OC)[C@H](OC(C)=O)[C@]5(CC)C=CCN6CC[C@]43[C@@H]65)C2)C1 (stereo not given in full)
- max response [1]: 4.47%
- Potency [2]: 0.0366 µM (active)
